# Experimental data taken from PubChem BioAssay (Tox21).
# Several values for one entry are separate records, joined by “and”; a condition that tells them apart may be missing. Equal values may be shown once. Inconclusive results are not listed. Where a call stands in place of a potency, no number is given. A structure can be active in one record and inactive in another. Activity calls are given as the source filed them. Unless noted, the call rests on the fitted dose curve; in most records, active means well fitted curve in the direction sought with a large enough effect in the repeat runs; inconclusive means weak or mixed curves; inactive means no such curve, though single readings can be large; an effect the other way counts as inactive or inconclusive.
# Experiments:
# [1] = qHTS assay to identify aromatase inhibitors - cell viability counter screen (AID 743084);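 further: cells stimulated with testosterone during compound exposure; nearly all actives have a fitted effect of over 55% in size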; further: potency means the concentration at half of the fitted maximal effect
# [2] = target: Aryl hydrocarbon receptor (Homo sapiens) (UniProt P35869); assay: qHTS assay to identify small molecule that activate the aryl hydrocarbon receptor (AhR) signaling pathway (AID 743085); further: nearly all actives have a fitted effect of over 15% in size; further: potency means the concentration at half of the fitted maximal effect;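 on activation: HG2L7.5c1 human HepG2 liver cells with stably integrated DRE-driven firefly reporter; series mostly up to about 70 µM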
# Aryl hydrocarbon receptor (Homo sapiens), sequence (P35869 whole entry, looked up): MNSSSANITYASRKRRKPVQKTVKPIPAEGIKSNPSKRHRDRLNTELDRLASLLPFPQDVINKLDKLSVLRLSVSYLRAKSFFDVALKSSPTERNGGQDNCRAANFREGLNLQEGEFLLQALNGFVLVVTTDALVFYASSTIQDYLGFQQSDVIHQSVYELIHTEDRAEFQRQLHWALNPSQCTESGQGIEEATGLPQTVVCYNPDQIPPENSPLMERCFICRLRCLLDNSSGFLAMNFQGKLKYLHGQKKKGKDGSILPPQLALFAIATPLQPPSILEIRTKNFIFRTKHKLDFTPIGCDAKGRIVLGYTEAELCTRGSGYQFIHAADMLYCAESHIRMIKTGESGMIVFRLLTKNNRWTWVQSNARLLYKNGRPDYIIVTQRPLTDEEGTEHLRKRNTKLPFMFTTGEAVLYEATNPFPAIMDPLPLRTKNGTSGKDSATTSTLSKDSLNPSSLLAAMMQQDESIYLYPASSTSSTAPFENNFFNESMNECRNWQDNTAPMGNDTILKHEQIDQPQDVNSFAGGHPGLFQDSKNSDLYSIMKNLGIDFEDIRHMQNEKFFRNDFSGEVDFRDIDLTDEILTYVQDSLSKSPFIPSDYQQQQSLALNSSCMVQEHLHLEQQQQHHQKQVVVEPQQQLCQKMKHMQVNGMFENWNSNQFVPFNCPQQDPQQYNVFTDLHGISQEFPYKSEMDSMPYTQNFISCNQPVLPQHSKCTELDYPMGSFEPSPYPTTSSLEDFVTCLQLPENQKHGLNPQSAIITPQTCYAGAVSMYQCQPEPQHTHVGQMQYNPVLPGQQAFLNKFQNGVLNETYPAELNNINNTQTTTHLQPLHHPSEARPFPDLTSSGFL
# How it was run: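 Luminescence read-out: ONE-Glo reagent, 30 min at room temperature, in HG2L7.5c1 HepG2 reporter cells treated 24 h at 37C. Viability was measured beforehand by CellTiter-Fluor fluorescence after 30 min at 37C.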
# [3] = qHTS assay to identify small molecule that activate the aryl hydrocarbon receptor (AhR) signaling pathway - cell viability counter screen (AID 743086); further: nearly all actives have a fitted effect of over 45% in size; further: potency means the concentration at half of the fitted maximal effect
# How it was run: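 HepG2-AhR-luc (HG2L7.5c1) cells, 4000/well, were preincubated 5 h at 37C, exposed to compound in qHTS format for 24 hr at 37C, then given CellTiter-Fluor for 30 min; viability was read as fluorescence in the reporter wells.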
# [4] = target: Peroxisome proliferator-activated receptor gamma (Homo sapiens) (UniProt P37231); assay: qHTS assay to identify small molecule agonists of the peroxisome proliferator-activated receptor gamma (PPARg) signaling pathway (AID 743094; active means well fitted activation curve with a large enough effect in the signal ratio in the repeat runs, not every such curve was filed as active; the % refers to the signal ratio)
# Peroxisome proliferator-activated receptor gamma (Homo sapiens), sequence (P37231 whole entry, looked up): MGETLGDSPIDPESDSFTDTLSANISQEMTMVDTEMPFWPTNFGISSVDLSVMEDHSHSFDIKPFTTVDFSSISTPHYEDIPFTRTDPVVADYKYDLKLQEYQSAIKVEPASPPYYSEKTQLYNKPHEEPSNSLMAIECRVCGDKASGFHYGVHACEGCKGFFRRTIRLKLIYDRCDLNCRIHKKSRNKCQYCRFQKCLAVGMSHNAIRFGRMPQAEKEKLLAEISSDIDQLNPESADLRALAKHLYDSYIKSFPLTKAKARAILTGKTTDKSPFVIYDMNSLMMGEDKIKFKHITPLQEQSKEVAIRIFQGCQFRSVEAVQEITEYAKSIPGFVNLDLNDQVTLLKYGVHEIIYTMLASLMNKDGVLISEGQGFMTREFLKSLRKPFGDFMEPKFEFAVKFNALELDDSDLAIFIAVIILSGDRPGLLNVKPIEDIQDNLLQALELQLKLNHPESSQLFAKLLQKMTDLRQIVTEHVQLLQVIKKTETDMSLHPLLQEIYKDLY
# How it was run: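 Cells from the PPARg UAS-bla HEK293H line are plated and incubated 5 h at 37C. Compounds in DMSO are pinned in and left 17 h at 37C. LiveBLAzer B/G substrate is then added for 1 h at room temperature before fluorescence is measured.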
# [5] = qHTS assay for small molecule agonists of the antioxidant response element (ARE) signaling pathway (AID 743202; active means well fitted activation curve with a large enough effect in the signal ratio in the repeat runs, not every such curve was filed as active; the % refers to the signal ratio; further: potency means the concentration at half of the fitted maximal effect)
# How it was run: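 Steps: seed ARE-bla HepG2 cells (2,000/well); incubate 5 h at 37 C; add compounds by pin tool; incubate 16 h at 37 C; add FRET substrate; read fluorescence after 2 h at RT.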
# [6] = qHTS assay for small molecule activators of the heat shock response signaling pathway - cell viability counter screen (AID 743209); further: nearly all actives have a fitted effect of over 50% in size; further: potency means the concentration at half of the fitted maximal effect
# How it was run: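 Cytotoxicity counter screen run in parallel with the HSE beta-lactamase reporter, using the same wells. HeLa HSE-bla cells received compound for 5 h at 37 C; ATP-based CellTiter-Glo luminescence was measured after 30 min at room temperature.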
# [7] = qHTS assay for small molecule activators of the heat shock response signaling pathway (AID 743210; active means well fitted activation curve with a large enough effect in the signal ratio in the repeat runs, with a control signal flat, not every such curve was filed as active; the % refers to the signal ratio; further: potency means the concentration at half of the fitted maximal effect;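 on activation: HeLa cells with beta-lactamase reporter driven by heat shock elements; series mostly up to about 63 µM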)
# How it was run: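 Activation of heat shock element-controlled beta-lactamase expression is measured in HeLa cells by LiveBLAzer FRET fluorescence, with compound exposure lasting 5 h at 37 C and substrate loading 2.5 h at room temperature.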
# [8] = qHTS assay to identify small molecule agonists of the peroxisome proliferator-activated receptor delta (PPARd) signaling pathway - cell viability counter screen (AID 743211); further: nearly all actives have a fitted effect of over 55% in size; further: potency means the concentration at half of the fitted maximal effect
# How it was run: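 Read-out: CellTiter-Glo luminescence, 30 min RT, measured in the same wells as the beta-lactamase reporter. Cells: GeneBLAzer PPAR delta UAS-bla HEK293H, 3000 cells/well, compound exposure 17 h at 37C.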
# [9] = target: Peroxisome proliferator-activated receptor delta (Homo sapiens) (UniProt Q03181); assay: qHTS assay to identify small molecule agonists of the peroxisome proliferator-activated receptor delta (PPARd) signaling pathway (AID 743212; calls by dose curve)
# Peroxisome proliferator-activated receptor delta (Homo sapiens), sequence (Q03181 whole entry, looked up): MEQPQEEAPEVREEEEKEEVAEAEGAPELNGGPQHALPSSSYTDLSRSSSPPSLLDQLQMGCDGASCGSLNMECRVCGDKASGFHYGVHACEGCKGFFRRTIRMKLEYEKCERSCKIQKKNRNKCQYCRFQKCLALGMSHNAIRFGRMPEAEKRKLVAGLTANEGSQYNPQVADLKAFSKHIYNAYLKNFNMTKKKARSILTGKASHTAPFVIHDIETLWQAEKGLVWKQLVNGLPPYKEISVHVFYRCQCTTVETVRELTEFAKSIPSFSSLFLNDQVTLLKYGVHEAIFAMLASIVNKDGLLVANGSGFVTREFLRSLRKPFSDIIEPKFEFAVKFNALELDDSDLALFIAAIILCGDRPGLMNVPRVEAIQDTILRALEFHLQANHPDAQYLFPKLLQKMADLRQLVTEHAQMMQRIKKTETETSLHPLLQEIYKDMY
# How it was run: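 Cells expressing a UAS-driven beta-lactamase reporter (PPARd-bla HEK293H) were given test compounds after a 5 h settle and kept at 37 C. Reporter activity was then measured as FRET fluorescence using LiveBLAzer B/G substrate.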
# [10] = target: Peroxisome proliferator-activated receptor delta (Homo sapiens) (UniProt Q03181); assay: qHTS assay to identify small molecule antagonists of the peroxisome proliferator-activated receptor delta (PPARd) signaling pathway (AID 743215; active means well fitted inhibition curve with a large enough effect in the signal ratio in the repeat runs, not every such curve was filed as active; the % refers to the signal ratio;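 further: cells stimulated with agonist L165041 at 300 nM final during compound exposure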; further: potency means the concentration at half of the fitted maximal effect)
# How it was run: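 Cells: HEK293H with a UAS-driven beta-lactamase reporter responsive to PPARd. Compounds were co-added with L165041 (300 nM, final) and incubated 17 h at 37 C before a 2 h room-temperature FRET substrate step and fluorescence reading.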
# [11] = target: Bile acid receptor (Homo sapiens) (UniProt Q96RI1); assay: qHTS assay to identify small molecule agonists of the farnesoid-X-receptor (FXR) signaling pathway (AID 743220; active means well fitted activation curve with a large enough effect in the signal ratio in the repeat runs, not every such curve was filed as active; the % refers to the signal ratio)
# Bile acid receptor (Homo sapiens), sequence (Q96RI1 whole entry, looked up): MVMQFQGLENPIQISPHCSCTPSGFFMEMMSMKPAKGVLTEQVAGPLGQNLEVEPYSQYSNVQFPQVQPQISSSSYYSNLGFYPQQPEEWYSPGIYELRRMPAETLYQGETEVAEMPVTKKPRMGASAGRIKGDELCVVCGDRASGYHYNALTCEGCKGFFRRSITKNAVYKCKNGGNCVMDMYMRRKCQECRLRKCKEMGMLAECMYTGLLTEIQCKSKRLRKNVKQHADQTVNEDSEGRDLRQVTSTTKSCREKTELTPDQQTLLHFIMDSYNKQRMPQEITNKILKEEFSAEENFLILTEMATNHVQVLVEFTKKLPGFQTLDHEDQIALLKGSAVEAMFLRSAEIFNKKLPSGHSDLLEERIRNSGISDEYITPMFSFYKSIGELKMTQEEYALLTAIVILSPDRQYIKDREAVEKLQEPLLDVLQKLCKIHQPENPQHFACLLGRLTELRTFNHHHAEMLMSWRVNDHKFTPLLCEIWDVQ
# How it was run: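 FXR-UAS-bla HEK 293T cells carrying a UAS-driven beta-lactamase reporter were plated for 5 h at 37C/5% CO2, then exposed to DMSO-dissolved Tox21 10K compounds for 16 h at 37C. A LiveBLAzer B/G FRET substrate was loaded for 2 h at room temperature before fluorescence reading.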
# [12] = qHTS assay to identify small molecule antagonists of the farnesoid-X-receptor (FXR) signaling pathway - cell viability counter screen (AID 743221; active means well fitted cell-killing curve with a large enough effect in the repeat runs, not every such curve was filed as active; further: nearly all actives have a fitted effect of over 50% in size; further: potency means the concentration at half of the fitted maximal effect)
# How it was run: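 HEK 293T FXR-bla cells, 5 h pre-incubation; compound + CDCA 50 uM final, 16 h, 37 C; beta-lactamase FRET read first, then CellTiter-Glo luminescence, 30 min RT.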
# [13] = target: Vitamin D3 receptor (Homo sapiens) (UniProt P11473); assay: qHTS assay to identify small molecule agonists of the vitamin D receptor (VDR) signaling pathway (AID 743222; calls by dose curve)
# Vitamin D3 receptor (Homo sapiens), sequence (P11473 whole entry, looked up): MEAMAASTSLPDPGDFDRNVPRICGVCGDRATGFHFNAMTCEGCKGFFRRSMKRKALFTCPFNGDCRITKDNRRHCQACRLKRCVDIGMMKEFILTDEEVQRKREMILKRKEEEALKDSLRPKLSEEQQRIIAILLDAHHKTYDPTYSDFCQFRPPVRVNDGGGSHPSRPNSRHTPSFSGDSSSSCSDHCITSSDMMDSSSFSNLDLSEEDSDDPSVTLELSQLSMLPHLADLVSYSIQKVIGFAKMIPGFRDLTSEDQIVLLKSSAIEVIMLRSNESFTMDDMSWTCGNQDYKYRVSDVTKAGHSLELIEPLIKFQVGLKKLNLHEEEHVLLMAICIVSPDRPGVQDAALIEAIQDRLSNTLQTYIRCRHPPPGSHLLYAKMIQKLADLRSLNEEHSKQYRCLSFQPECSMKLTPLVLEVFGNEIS
# How it was run: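 Cells carrying a VDR-driven beta-lactamase reporter are seeded at 2,000 per well and rested 4 h. Compounds in DMSO are added for 16 h at 37C, and FRET substrate fluorescence is measured after 2 h at room temperature.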
# [14] = target: Vitamin D3 receptor (Homo sapiens) (UniProt P11473); assay: qHTS assay to identify small molecule antagonists of the vitamin D receptor (VDR) signaling pathway (AID 743223; active means well fitted inhibition curve with a large enough effect in the signal ratio in the repeat runs, not every such curve was filed as active; the % refers to the signal ratio)
# How it was run: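 Beta-lactamase reporter read-out: FRET substrate fluorescence after 2 h at room temperature, following 16 h exposure of VDR-bla cells to test compound plus 3 nM (final) 1alpha,25-dihydroxyvitamin D3 agonist at 37C.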
# [15] = target: Peroxisome proliferator-activated receptor gamma (Homo sapiens) (UniProt P37231); assay: qHTS assay to identify small molecule antagonists of the peroxisome proliferator-activated receptor gamma (PPARg) signaling pathway (AID 743191; calls by dose curve; further: nearly all actives have a fitted effect of over 30% in size; further: potency means the concentration at half of the fitted maximal effect)
# How it was run: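 GeneBLAzer PPARg UAS-bla HEK293H cells carrying a UAS-driven beta-lactamase reporter were plated at 3000 cells/well, preincubated 5 h at 37C, then given compound for 17 h at 37C; LiveBLAzer B/G FRET substrate was read after 1 h at room temperature.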
# [16] = qHTS assay for small molecule agonists of the antioxidant response element (ARE) signaling pathway - cell viability counter screen (AID 743203; calls by dose curve; further: nearly all actives have a fitted effect of over 55% in size; further: potency means the concentration at half of the fitted maximal effect)
# How it was run: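 Cytotoxicity was tested in parallel with the ARE reporter screen. ARE-bla HepG2 cells were exposed to compounds for 16 hrs, and viability was taken from CellTiter-Glo luminescence.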
# [17] = qHTS assay to identify small molecule agonists of the farnesoid-X-receptor (FXR) signaling pathway - cell viability counter screen (AID 743218); further: nearly all actives have a fitted effect of over 45% in size; further: potency means the concentration at half of the fitted maximal effect
# How it was run: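 Cells were seeded, left 5 h at 37 C and 5% CO2, then dosed with compound in DMSO for 16 h. After the beta-lactamase FRET read, CellTiter-Glo was added and luminescence measured 30 min later.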
# [18] = qHTS assay to identify small molecule antagonists of the peroxisome proliferator-activated receptor delta (PPARd) signaling pathway - cell viability counter screen (AID 743213); further: nearly all actives have a fitted effect of over 50% in size; further: potency means the concentration at half of the fitted maximal effect
# How it was run: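 Cytotoxicity counter screen: CellTiter-Glo luminescence read 30 min after addition, in the same wells as the reporter assay. There, PPARd UAS-bla HEK293H cells (3000/well) were treated 17 h at 37 C with compound and 300 nM L165041.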
# [19] = qHTS assay to identify small molecule antagonists of the peroxisome proliferator-activated receptor gamma (PPARg) signaling pathway - cell viability counter screen (AID 743194); details: Potency: co-treated with 50 nM rosiglitazone unless noted; further: nearly all actives have a fitted effect of over 55% in size
# How it was run: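 PPARg-UAS-bla HEK293H cells were plated, rested 5 h at 37 C, then treated with compounds plus rosiglitazone (50 nM final) for 17 h at 37 C; viability was then read by CellTiter-Glo luminescence after 30 min at room temperature.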
# [20] = target: Bile acid receptor (Homo sapiens) (UniProt Q96RI1); assay: qHTS assay to identify small molecule antagonists of the farnesoid-X-receptor (FXR) signaling pathway (AID 743217; active means well fitted inhibition curve with a large enough effect in the signal ratio in the repeat runs, not every such curve was filed as active; the % refers to the signal ratio; further: potency means the concentration at half of the fitted maximal effect)
# How it was run: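 Cells carrying a UAS-driven beta-lactamase reporter (GeneBLAzer FXR-UAS-bla HEK 293T) were plated and rested 5 h at 37 °C. Compounds in DMSO were added alongside chenodeoxycholic acid agonist at 50 uM final and left 16 h at 37 °C before FRET substrate readout.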
Structure (SMILES),Potency [1],Potency [2],Potency [3],Potency [4],Potency [5],Potency [6],Potency [7],Potency [8],Potency [9],Potency [10],outcome [11],Potency [12],outcome [13],outcome [14],Potency [15],Potency [16],Potency [17],Potency [18],Potency [19],Potency [20]
O=P(Oc1ccccc1)(Oc1ccccc1)Oc1ccccc1,inactive,inactive,inactive,inactive,inactive,inactive,inactive,24.4 µM (active),inactive,inactive,inactive,inactive,inactive,inactive,,,,,,
CCCCCCOC(=O)c1ccccc1C(=O)OCCCCCC,inactive,inactive,inactive,inactive,inactive,inactive,inactive,,inactive,inactive,,inactive,,,inactive,inactive,inactive,,,
c1ccc(P(c2ccccc2)c2ccccc2)cc1,inactive,inactive,inactive,inactive,,inactive,inactive and 3.34 µM (active),inactive,inactive,inactive,,inactive,inactive,inactive,inactive,,inactive,inactive,,
O=[N+]([O-])c1c(Cl)c(Cl)c(Cl)c(Cl)c1Cl,inactive,inactive,inactive,inactive,24.2 µM (active),inactive,inactive,inactive,inactive,inactive,,inactive,inactive,inactive,,19.3 µM (active),inactive,inactive,inactive,
COP(=S)(OC)Oc1cc(Cl)c(Cl)cc1Cl,inactive,inactive and 30.4 µM (active),inactive,inactive,inactive,inactive,inactive,inactive,inactive,inactive,,inactive,,,,inactive,,inactive,,
C=C(C)[C@H]1Cc2c(ccc3c2O[C@@H]2COc4cc(OC)c(OC)cc4[C@@H]2C3=O)O1,34.8 µM (active) and 34.4 µM (active),inactive,inactive and 39.1 µM (active) and 21.7 µM (active),inactive,0.0077 µM (active),inactive,inactive,inactive,inactive,4.9 µM (active) and inactive,inactive,inactive,,,13.3 µM (active),,,,,750 nM (active)
c1ccc(-c2cccc(-c3ccccc3)c2)cc1,inactive,inactive and 61.1 µM (active),inactive,inactive,inactive,inactive,inactive,inactive,,,inactive,inactive,,,inactive,,,inactive,,inactive
CC(C)(OOC(C)(C)c1ccccc1)c1ccccc1,inactive,inactive,inactive,inactive,inactive,48.3 µM (active) and inactive,inactive,inactive,inactive,inactive,inactive,inactive,inactive,inactive,,inactive,,,inactive,inactive
CC(C)Oc1cc(-n2nc(C(C)(C)C)oc2=O)c(Cl)cc1Cl,27.3 µM (active),inactive,inactive,inactive,,inactive,,15.5 µM (active),,inactive,inactive,inactive and 49 µM (active),inactive,inactive,,inactive and 34.4 µM (active),inactive and 38.9 µM (active),inactive and 27.5 µM (active),inactive,
Cc1ccc(OP(=O)(Oc2ccc(C)cc2)Oc2ccc(C)cc2)cc1,inactive,inactive,inactive,inactive,inactive,inactive,inactive,inactive,inactive,inactive,,inactive,inactive,inactive,,,inactive,inactive,inactive,
O=C(NC(=O)c1c(F)cccc1F)Nc1ccc(Cl)cc1,inactive,97.1 nM (active) and 611 nM (active),inactive,inactive,inactive,inactive,inactive,inactive,inactive,,inactive,inactive,inactive,inactive,inactive,inactive,inactive,,,inactive
C=CCc1ccc(OC)cc1,inactive,inactive,inactive,inactive,inactive,inactive,inactive,inactive,inactive,,,inactive,,,,,inactive,inactive,inactive,
Cc1ccc2c(c1N)C(=O)c1ccccc1C2=O,43.3 µM (active),3.03 µM (active) and 4.33 µM (active),27.3 µM (active),inactive,,inactive,inactive,inactive,inactive,inactive,inactive,inactive,,,,,,,inactive,
CCOC(=O)C(C)OC(=O)c1cc(Oc2ccc(C(F)(F)F)cc2Cl)ccc1[N+](=O)[O-] (configuration not stated),inactive,inactive,inactive,inactive,,inactive,,,inactive,inactive,,inactive,,,,inactive,,,,
Brc1ccc(Oc2cc(Br)c(Br)cc2Br)c(Br)c1,inactive,inactive,inactive,inactive,inactive,inactive,inactive,22 µM (active),inactive,inactive,inactive,inactive,inactive,inactive,,,,,inactive,
O=[N+]([O-])c1cccc2ccccc12,inactive,inactive,inactive,inactive,inactive,inactive,inactive,inactive,inactive,inactive,,inactive,,,inactive,,inactive,inactive,,
Oc1cc(Cl)ccc1Cl,inactive,inactive,inactive,inactive,inactive,inactive,inactive,inactive,inactive,inactive,,inactive,inactive,inactive,inactive,inactive,inactive,,,
CCCCCCCCCCCOC(=O)c1ccccc1C(=O)OCCCCCCCCCCC,inactive,inactive,inactive,inactive,inactive,inactive,,inactive,inactive,inactive,,inactive,inactive,inactive,,,inactive,,inactive,
